Our source for the Percent Effect values is ChEMBL document CHEMBL3988442, “University of Dundee, Small-Polar-MMV Screening Library” (2021).

For some of these results: Potency and affinity values are given separately.

Holding throughout (parameters): scale not given: direction of the effect not stated beside the values
Assay [1] concerns the target Protein translocase subunit SecA (Escherichia coli (strain K12)) (UniProt P10408). Description: Assay to Identify E. coli SecA ATPase Inhibitors. Type of assay: functional. As to conditions: 30 µM.
Assay [2] addresses T1, Ubiquitin-activating enzyme e1, putative (Leishmania donovani (strain BPK282A1)) (UniProt E9BSI1).
T1 sequence (whole entry): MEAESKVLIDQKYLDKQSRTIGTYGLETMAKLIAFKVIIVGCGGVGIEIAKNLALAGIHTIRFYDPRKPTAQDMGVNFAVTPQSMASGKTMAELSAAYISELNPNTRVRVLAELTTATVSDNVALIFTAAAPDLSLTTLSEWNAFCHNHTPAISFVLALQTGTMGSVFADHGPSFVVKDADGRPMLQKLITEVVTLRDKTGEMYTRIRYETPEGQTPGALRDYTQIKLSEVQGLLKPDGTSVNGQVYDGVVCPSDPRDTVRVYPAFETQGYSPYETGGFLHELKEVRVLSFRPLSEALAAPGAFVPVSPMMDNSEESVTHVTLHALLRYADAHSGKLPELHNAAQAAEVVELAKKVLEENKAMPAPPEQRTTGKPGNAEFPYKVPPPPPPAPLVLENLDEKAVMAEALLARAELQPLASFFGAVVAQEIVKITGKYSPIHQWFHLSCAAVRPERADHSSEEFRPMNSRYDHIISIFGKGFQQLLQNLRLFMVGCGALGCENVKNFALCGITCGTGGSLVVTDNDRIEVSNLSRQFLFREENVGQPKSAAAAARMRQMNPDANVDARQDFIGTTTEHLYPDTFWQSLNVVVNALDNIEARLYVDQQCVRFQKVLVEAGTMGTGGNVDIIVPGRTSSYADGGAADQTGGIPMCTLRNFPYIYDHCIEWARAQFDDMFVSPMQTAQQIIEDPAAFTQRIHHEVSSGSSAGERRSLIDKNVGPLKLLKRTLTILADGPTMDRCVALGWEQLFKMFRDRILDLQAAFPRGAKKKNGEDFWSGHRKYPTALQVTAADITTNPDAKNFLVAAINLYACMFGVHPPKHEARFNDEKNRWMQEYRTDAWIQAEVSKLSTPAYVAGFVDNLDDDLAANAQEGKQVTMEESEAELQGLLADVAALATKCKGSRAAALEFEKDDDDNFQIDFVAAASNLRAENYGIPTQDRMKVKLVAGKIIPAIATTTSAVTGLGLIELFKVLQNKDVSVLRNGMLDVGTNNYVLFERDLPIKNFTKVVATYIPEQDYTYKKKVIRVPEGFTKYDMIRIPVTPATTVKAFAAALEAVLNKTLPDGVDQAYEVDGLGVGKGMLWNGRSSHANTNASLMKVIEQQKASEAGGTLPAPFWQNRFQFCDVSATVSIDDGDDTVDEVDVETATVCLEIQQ
The assay can be described thus: Leishmania donovani Ubiquitin Activating Enzyme (LdE1). The format is functional. As to conditions: 30 µM.

Assay [3] concerns the target AMP-activated protein kinase, AMPK (Homo sapiens) (UniProt P54646+O43741+P54619+Q9UGJ0+Q9Y478+Q13131+Q9UGI9). The assay can be described thus: AMP-dependent Kinase enzyme assay. An in vitro enzyme assay that detects ADP turnover that is directly proportional to AMPK activity. This uses naive AMPK that is activated during the assay with MK-8722. Conditions: 30 µM. Type of assay: functional.

Assay [4] concerns the target Sialic acid-binding Ig-like lectin 9 (Homo sapiens) (UniProt Q9Y336). Description: Hs-Siglec9 ALPHAscreen SOP 20170721. Conditions: 10 µM. On the technique in general: In Alpha technology, singlet oxygen from a donor bead excites a nearby acceptor bead.
The test system of the next assay is Trypanosoma cruzi. The assay can be described thus: Trypanosoma cruzi phosphomannomutase and mannose-1-phosphate guanylyltransferase assay. Type of assay: functional. Conditions: 10 µM.
Assay [5] addresses T2, Arginase-2, mitochondrial (Homo sapiens) (UniProt P78540).
T2 sequence (whole entry): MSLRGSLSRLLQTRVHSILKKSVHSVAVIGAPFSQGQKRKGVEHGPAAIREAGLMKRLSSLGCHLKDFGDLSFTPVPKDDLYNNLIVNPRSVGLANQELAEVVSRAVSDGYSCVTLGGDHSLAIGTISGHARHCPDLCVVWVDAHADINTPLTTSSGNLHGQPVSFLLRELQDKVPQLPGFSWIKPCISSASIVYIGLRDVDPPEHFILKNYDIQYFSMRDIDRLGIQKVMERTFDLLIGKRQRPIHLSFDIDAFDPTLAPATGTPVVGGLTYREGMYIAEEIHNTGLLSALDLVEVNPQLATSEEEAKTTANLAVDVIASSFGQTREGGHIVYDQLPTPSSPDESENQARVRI
The assay can be described thus: in vitro enzyme assay to detect the production of urea directly proportional to the activity of Arginase II. Further: in the data most compounds retested in dose-response had high values. The format is functional. As to conditions: 33.3 µM.

Assay [6] addresses T3, Proteasome subunit beta (Trypanosoma cruzi) (UniProt O96673).
T3 sequence (whole entry): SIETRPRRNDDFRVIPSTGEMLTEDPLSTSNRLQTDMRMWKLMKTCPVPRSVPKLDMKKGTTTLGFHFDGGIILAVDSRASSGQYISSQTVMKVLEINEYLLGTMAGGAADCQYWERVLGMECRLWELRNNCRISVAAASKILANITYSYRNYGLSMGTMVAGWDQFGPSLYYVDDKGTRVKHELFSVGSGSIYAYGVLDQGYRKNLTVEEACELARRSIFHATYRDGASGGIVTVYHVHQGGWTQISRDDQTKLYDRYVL
The assay can be described thus: Trypanosoma cruzi proteasome chymotrypsin-like activity (TcProtChymo) assay. Further: in the data most compounds retested in dose-response had high values. Type of assay: functional. Conditions: 9.37 µM.

For another assay, the species on record is Homo sapiens. Description: To identify inhibition of the IFN signalling (Jak-Stat) pathway via expression of an eGFP reporter gene under the control of an IFN-stimulated response element (ISRE) containing MxA promoter. The format is functional. As to conditions: 30 µM. On the technique in general: In a reporter assay the amount or activity of a reporter protein is the signal.

Assay [7] deals with T4, Tyrosyl-tRNA synthetase, putative (Trypanosoma cruzi (strain CL Brener)) (UniProt Q4DSP6).
T4 sequence (whole entry): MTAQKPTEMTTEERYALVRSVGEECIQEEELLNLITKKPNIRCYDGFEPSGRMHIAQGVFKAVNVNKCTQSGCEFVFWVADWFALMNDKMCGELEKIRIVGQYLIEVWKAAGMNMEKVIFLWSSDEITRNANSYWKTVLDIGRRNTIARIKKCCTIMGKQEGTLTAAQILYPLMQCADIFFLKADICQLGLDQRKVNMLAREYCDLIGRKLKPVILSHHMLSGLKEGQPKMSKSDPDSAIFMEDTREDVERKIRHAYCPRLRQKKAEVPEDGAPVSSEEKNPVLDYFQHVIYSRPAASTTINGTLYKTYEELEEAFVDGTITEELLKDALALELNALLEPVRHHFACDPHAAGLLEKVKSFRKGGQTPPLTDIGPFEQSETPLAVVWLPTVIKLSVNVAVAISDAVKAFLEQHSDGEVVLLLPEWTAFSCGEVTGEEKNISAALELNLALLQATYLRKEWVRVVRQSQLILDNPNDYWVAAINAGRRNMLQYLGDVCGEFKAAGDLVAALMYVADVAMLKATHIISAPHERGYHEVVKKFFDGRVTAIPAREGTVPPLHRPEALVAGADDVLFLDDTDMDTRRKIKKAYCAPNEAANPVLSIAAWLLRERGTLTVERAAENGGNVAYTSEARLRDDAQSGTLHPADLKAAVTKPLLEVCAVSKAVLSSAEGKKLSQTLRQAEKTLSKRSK
Description: Trypanosoma cruzi tyrosyl tRNA synthetase (TcYRS) _High Tyrosine SOP. Further: in the data most compounds retested in dose-response had high values. The format is functional. Conditions: 30 µM.

Assay [8] has as its target T4, Tyrosyl-tRNA synthetase, putative (Trypanosoma cruzi (strain CL Brener)). Description: Trypanosoma cruzi tyrosyl tRNA synthetase (TcYRS) SOP. Type of assay: functional. As to conditions: 30 µM.
Assay [9] deals with Chromo domain-containing protein 1 (Saccharomyces cerevisiae (strain ATCC 204508 / S288c) (Baker's yeast)) (UniProt P32657). Description: ScCHD-1 Enzyme Inhibition Assay. Further: in the data most compounds retested in dose-response had high values. Type of assay: functional. Conditions: 30 µM.
Chain of Chromo domain-containing protein 1 (Saccharomyces cerevisiae (strain ATCC 204508 / S288c) (Baker's yeast)) (P32657 whole entry, the tested form may be a part): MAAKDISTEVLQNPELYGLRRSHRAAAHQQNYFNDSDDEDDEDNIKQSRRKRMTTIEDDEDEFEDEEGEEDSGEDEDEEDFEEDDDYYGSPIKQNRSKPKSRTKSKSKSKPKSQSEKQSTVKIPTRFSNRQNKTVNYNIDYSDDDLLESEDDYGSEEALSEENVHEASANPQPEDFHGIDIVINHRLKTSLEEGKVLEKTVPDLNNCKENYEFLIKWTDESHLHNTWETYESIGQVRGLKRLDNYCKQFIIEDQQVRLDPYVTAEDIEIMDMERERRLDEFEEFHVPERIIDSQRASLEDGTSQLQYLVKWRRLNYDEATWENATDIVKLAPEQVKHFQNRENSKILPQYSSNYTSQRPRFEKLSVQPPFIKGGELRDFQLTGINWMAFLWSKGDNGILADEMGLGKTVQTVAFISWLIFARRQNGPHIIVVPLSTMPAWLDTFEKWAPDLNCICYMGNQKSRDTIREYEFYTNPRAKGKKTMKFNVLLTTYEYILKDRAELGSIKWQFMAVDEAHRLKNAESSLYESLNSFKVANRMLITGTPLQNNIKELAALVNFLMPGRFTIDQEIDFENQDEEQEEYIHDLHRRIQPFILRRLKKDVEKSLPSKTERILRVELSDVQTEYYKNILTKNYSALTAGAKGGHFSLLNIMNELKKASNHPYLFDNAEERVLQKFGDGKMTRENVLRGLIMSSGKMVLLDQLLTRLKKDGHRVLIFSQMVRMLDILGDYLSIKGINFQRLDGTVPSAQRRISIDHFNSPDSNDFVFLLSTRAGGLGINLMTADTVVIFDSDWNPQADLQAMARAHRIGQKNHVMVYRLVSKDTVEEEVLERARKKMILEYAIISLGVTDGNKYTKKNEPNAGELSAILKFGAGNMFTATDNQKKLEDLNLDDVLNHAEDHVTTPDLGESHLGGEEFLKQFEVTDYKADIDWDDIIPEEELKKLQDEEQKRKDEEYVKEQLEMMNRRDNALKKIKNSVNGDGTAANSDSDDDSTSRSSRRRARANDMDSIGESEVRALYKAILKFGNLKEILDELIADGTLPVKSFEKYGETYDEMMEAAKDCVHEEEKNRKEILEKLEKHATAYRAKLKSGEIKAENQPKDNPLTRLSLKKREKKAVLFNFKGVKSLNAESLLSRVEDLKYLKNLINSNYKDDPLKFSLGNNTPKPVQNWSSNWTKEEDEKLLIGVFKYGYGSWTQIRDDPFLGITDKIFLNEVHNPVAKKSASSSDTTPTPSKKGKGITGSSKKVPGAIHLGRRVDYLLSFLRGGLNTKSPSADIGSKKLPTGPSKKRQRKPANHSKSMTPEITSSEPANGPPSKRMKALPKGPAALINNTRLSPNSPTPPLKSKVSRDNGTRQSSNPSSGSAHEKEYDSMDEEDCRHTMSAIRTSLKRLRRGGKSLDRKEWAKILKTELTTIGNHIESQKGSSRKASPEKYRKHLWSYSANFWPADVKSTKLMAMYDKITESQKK

Chain of Sialic acid-binding Ig-like lectin 9 (Homo sapiens) (Q9Y336 whole entry): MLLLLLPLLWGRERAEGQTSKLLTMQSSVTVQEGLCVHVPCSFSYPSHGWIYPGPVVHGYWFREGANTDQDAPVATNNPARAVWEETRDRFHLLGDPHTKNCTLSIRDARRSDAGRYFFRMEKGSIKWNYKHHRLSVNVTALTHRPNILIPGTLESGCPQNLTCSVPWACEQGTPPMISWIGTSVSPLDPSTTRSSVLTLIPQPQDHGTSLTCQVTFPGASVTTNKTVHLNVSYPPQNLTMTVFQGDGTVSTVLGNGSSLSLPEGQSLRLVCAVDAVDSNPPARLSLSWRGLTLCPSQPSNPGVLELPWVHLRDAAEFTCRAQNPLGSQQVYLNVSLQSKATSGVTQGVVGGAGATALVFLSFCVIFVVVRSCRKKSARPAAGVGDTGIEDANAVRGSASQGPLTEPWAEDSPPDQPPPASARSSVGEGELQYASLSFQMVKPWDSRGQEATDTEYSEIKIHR
Chain of Protein translocase subunit SecA (Escherichia coli (strain K12)) (P10408 whole entry): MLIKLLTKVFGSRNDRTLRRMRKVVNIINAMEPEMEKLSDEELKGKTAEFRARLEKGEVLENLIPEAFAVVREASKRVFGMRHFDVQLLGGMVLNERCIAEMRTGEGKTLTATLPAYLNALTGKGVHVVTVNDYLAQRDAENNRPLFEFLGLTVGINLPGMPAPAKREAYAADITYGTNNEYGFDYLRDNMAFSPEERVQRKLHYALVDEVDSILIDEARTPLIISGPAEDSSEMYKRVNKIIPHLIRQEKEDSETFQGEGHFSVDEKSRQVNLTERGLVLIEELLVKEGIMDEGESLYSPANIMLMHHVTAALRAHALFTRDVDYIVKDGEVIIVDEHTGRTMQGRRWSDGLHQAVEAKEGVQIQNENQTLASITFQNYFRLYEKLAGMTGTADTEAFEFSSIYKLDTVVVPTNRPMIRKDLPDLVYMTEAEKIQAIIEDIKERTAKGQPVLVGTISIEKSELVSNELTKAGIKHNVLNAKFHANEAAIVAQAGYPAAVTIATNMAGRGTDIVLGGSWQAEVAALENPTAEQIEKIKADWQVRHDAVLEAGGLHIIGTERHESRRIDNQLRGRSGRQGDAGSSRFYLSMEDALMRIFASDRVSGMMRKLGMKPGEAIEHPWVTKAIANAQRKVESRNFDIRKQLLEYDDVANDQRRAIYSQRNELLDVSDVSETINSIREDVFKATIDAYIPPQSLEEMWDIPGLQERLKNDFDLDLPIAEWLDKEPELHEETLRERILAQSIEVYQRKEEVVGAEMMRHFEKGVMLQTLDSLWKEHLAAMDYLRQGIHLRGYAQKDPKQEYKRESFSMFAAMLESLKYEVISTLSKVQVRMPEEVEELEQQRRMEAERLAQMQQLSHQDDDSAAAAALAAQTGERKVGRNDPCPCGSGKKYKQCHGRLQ

`Cc1ccccc1C(=O)Nc1cnn(CC(=O)NC2CCCC2)c1`: the Percent Effect is -4.39% in assay [1]; 0% in assay [2]; -22.8% in assay [3]; 4.85% in assay [4]; 1.98% in the assay with Trypanosoma cruzi; 1.6% in assay [5]. Besides, the Percent Effect in [6] was 20.5%; in the assay filed under Homo sapiens, 6.03%; in assay [7] it was 7.29%; in [8], 11.1%; in assay [9] it was -0.609%.
With `CC(C)N(C)Cc1nnc2n1CCCN(C(=O)c1ccco1)C2`, the Percent Effect in [1] is -1.99%; in assay [2] it was 10.4%; in assay [3], 3.35%; in assay [4], 2.67%; in the assay with Trypanosoma cruzi, 1.08%; in assay [5], 13.6%. For the same molecule, the Percent Effect in assay [6] was 14.3%; in the assay filed under Homo sapiens, 24.5%; in assay [7] it was 7.41%; in assay [8], 14.1%; in [9], -7.03%.
For `CN(C)C(=O)Cc1nc(CN2CCn3c(nnc3C3CC3)C2)cs1`, the Percent Effect in assay [1] is -3.93%; in assay [2] it was 16.2%; in [3], 2.91%; in assay [4], 3.53%; in the assay on Trypanosoma cruzi, 2.14%; in assay [5] it was -2.4%. Besides, the Percent Effect is 10.8% in assay [6]; 7.25% in the assay listed under Homo sapiens; 5.94% in [7]; 15.8% in assay [8]; -2.27% in assay [9].
For `Cn1cc(S(=O)(=O)N2CCCC2CC(=O)c2cccs2)cn1` (stereo unspecified), the Percent Effect in assay [1] was 2.62%; in assay [2], 0%; in assay [3] it was 0.659%; in [4], -5.21%; with Trypanosoma cruzi, -5.79%; in assay [5] it was 1.43%. Also, the Percent Effect in [6] was 14.8%; in the assay filed under Homo sapiens it was 11.2%; in assay [7], 2.65%; in assay [8], 4.88%; in [9], -3.57%.
On to `N#Cc1ccnc(N2CCC(c3nccn3Cc3cscn3)CC2)c1`, for which the Percent Effect in assay [1] is -1.75%; in assay [2] it was 13.3%; in [3], 2.35%; in [4] it was 5.36%; in the assay on Trypanosoma cruzi, 3.8%; in [5], 0%. The Percent Effect was 15.5% in assay [6]; 21.8% in the assay filed under Homo sapiens; 4.92% in assay [7]; 13.6% in assay [8]; -7.45% in assay [9].
`NC(=O)C1CN(C(=O)Nc2ccccc2N2CCCCCC2)CCO1` (stereo unspecified): the Percent Effect in assay [1] is -6.93%; in [2], -48.6%; in assay [3] it was -3.8%; in assay [4] it was 9.74%; in the assay on Trypanosoma cruzi it was 6.96%; in [5] it was -3.88%. The Percent Effect in assay [6] was 4.31%; in the assay listed under Homo sapiens, 11.3%; in assay [7], 1.98%; in assay [8], 15.8%; in assay [9] it was -1.09%.
`Cc1noc(C(C)C)c1C(=O)NCC(c1cccc(F)c1)N(C)C` (stereo unspecified): the Percent Effect in assay [1] is 0.211%; in assay [2], -2.53%; in assay [3], 0.144%; in [4] it was -2.52%; in the assay with Trypanosoma cruzi it was -1.6%; in assay [5], 5.32%. For the same molecule, the Percent Effect in [6] is -7.45%; in the assay filed under Homo sapiens, 2.06%; in assay [7], 2.46%; in [8], -8.86%; in [9], 2.02%.
In the case of `Cc1cnn(C2CCCN(C(=O)CCCNc3ncccn3)C2)c1` (stereo unspecified), the Percent Effect in assay [1] was 0.326%; in [2] it was 21.6%; in [3] it was -4.82%; in assay [4], -6.78%; with Trypanosoma cruzi it was -4.62%; in assay [5], 0%. Further, the Percent Effect in assay [6] is 10.3%; in the assay listed under Homo sapiens, 6.71%; in assay [7], -13.3%; in assay [8] it was 16.1%; in [9] it was -4.22%.
For the molecule `COc1cccc(CN(C)C(=O)CN2CC(n3nc(C)cc3C)C2)c1`, the Percent Effect is -0.578% in assay [1]; -73.7% in assay [2]; 0.521% in [3]; -5.84% in assay [4]; 1.27% in the assay on Trypanosoma cruzi; 1.18% in assay [5]. The Percent Effect was 24.3% in [6]; 23.1% in the assay filed under Homo sapiens; 26.6% in assay [7]; 39% in [8]; -4.54% in [9].
Regarding `CN(CCn1nc2ccccn2c1=O)CC(=O)N1CCCC1`, the Percent Effect in assay [1] was -5.53%; in assay [2], 0%; in assay [3] it was 6.84%; in assay [4], 5.95%; with Trypanosoma cruzi, -6.33%; in assay [5], 3.55%. Moreover, the Percent Effect in assay [6] was 11.6%; in the assay filed under Homo sapiens, 15.5%; in assay [7], 3.19%; in [8], 2.6%; in [9], 29.3%.
Consider `CC(C)NC(=O)c1sccc1N(C)S(=O)(=O)c1ccc(Cl)cc1`, for which the Percent Effect in assay [1] is 2.02%; in assay [2], 7.89%; in [3] it was 10.6%; in assay [4] it was -13%; in the assay on Trypanosoma cruzi, -7.5%; in [5], 11.8%. In addition, the Percent Effect was 13.1% in assay [6]; 22.6% in the assay filed under Homo sapiens; -2.13% in assay [7]; 0% in [8]; -5.6% in assay [9].
